Results: article PMC11006913

What follows are sequences tested against HOXA7 (Homo sapiens, UniProt P31268 116-202) (assay: PBM; 200 nM protein, PBS). Conditions: dsDNA, one strand shown.
Sequence of HOXA7 (Homo sapiens, UniProt P31268 116-202) (P31268 116-202): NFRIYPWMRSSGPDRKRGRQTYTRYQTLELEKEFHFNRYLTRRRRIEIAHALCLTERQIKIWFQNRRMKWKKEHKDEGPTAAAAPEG

| Sequence | binding signal |
| --- | --- |
| AGACGGGA | 8.62 upbm affinity estimate (log intensity, higher = more binding, comparable within an allelic series) |
| CAGCAACC | 8.52 upbm affinity estimate (log intensity, higher = more binding, comparable within an allelic series) |
| CATTATGC | 10.3 upbm affinity estimate (log intensity, higher = more binding, comparable within an allelic series) |
| TACGTTAA | 9.58 upbm affinity estimate (log intensity, higher = more binding, comparable within an allelic series) |
| CCATAATC | 9.89 upbm affinity estimate (log intensity, higher = more binding, comparable within an allelic series) |
| AGCGCCGA | 8.38 upbm affinity estimate (log intensity, higher = more binding, comparable within an allelic series) |
| CGAGGACG | 8.54 upbm affinity estimate (log intensity, higher = more binding, comparable within an allelic series) |
| CCTCGAGG | 8.59 upbm affinity estimate (log intensity, higher = more binding, comparable within an allelic series) |
| CATTTACA | 9.74 upbm affinity estimate (log intensity, higher = more binding, comparable within an allelic series) |
| ACTGAAGG | 8.48 upbm affinity estimate (log intensity, higher = more binding, comparable within an allelic series) |
| CCCCCGAC | 8.66 upbm affinity estimate (log intensity, higher = more binding, comparable within an allelic series) |
| AGGCTGGA | 8.5 upbm affinity estimate (log intensity, higher = more binding, comparable within an allelic series) |
| CATTTTAA | 9.97 upbm affinity estimate (log intensity, higher = more binding, comparable within an allelic series) |
| CCATTTAA | 10.5 upbm affinity estimate (log intensity, higher = more binding, comparable within an allelic series) |
| CGGAAGGC | 8.5 upbm affinity estimate (log intensity, higher = more binding, comparable within an allelic series) |
| TAGTTTAA | 9.76 upbm affinity estimate (log intensity, higher = more binding, comparable within an allelic series) |
| CAGTAATC | 9.67 upbm affinity estimate (log intensity, higher = more binding, comparable within an allelic series) |
| ATATTGTA | 9.55 upbm affinity estimate (log intensity, higher = more binding, comparable within an allelic series) |
| GACAGCGA | 8.31 upbm affinity estimate (log intensity, higher = more binding, comparable within an allelic series) |
| CAGCGTGG | 8.45 upbm affinity estimate (log intensity, higher = more binding, comparable within an allelic series) |

| Sequence | binding signal |
| --- | --- |
| AGAGCCTG | 8.58 upbm affinity estimate (log intensity, higher = more binding, comparable within an allelic series) |
| AAGCGGCG | 8.49 upbm affinity estimate (log intensity, higher = more binding, comparable within an allelic series) |
| GAGCCAGC | 8.52 upbm affinity estimate (log intensity, higher = more binding, comparable within an allelic series) |
| AGGCAAGG | 8.35 upbm affinity estimate (log intensity, higher = more binding, comparable within an allelic series) |
| CCTTCGAC | 8.4 upbm affinity estimate (log intensity, higher = more binding, comparable within an allelic series) |
| CGGTCCGC | 8.63 upbm affinity estimate (log intensity, higher = more binding, comparable within an allelic series) |
| GCGGCTAC | 8.37 upbm affinity estimate (log intensity, higher = more binding, comparable within an allelic series) |
| CGCTGTGC | 8.49 upbm affinity estimate (log intensity, higher = more binding, comparable within an allelic series) |
| GCAAGCGA | 8.55 upbm affinity estimate (log intensity, higher = more binding, comparable within an allelic series) |
| CAGAGGAG | 8.43 upbm affinity estimate (log intensity, higher = more binding, comparable within an allelic series) |
| AAATTGCC | 10.3 upbm affinity estimate (log intensity, higher = more binding, comparable within an allelic series) |
| AGAAGAAA | 8.53 upbm affinity estimate (log intensity, higher = more binding, comparable within an allelic series) |
| AGAATTAC | 9.68 upbm affinity estimate (log intensity, higher = more binding, comparable within an allelic series) |
| CCAGGTCG | 8.48 upbm affinity estimate (log intensity, higher = more binding, comparable within an allelic series) |
| GCAGGTCC | 8.46 upbm affinity estimate (log intensity, higher = more binding, comparable within an allelic series) |
| TGAGAGCA | 8.62 upbm affinity estimate (log intensity, higher = more binding, comparable within an allelic series) |
| AATTGTAA | 9.73 upbm affinity estimate (log intensity, higher = more binding, comparable within an allelic series) |
| GGAACTCA | 8.54 upbm affinity estimate (log intensity, higher = more binding, comparable within an allelic series) |
| ACAGCGAG | 8.39 upbm affinity estimate (log intensity, higher = more binding, comparable within an allelic series) |
| ATAAGTAT | 9.57 upbm affinity estimate (log intensity, higher = more binding, comparable within an allelic series) |

What follows are sequences tested against HOXA7 (Homo sapiens, UniProt P31268 116-202, W177C) (assay: PBM; 200 nM protein, PBS). Conditions: dsDNA, one strand shown.
Sequence of HOXA7 (Homo sapiens, UniProt P31268 116-202, W177C) (P31268 116-202 W177C): as the sequence (P31268 116-202) above, with W62C counted along it

| Sequence | binding signal |
| --- | --- |
| AGACGGGA | 8.51 upbm affinity estimate (log intensity, higher = more binding, comparable within an allelic series) |
| CAGCAACC | 8.47 upbm affinity estimate (log intensity, higher = more binding, comparable within an allelic series) |
| CATTATGC | 8.86 upbm affinity estimate (log intensity, higher = more binding, comparable within an allelic series) |
| TACGTTAA | 8.79 upbm affinity estimate (log intensity, higher = more binding, comparable within an allelic series) |
| CCATAATC | 8.75 upbm affinity estimate (log intensity, higher = more binding, comparable within an allelic series) |
| AGCGCCGA | 8.29 upbm affinity estimate (log intensity, higher = more binding, comparable within an allelic series) |
| CGAGGACG | 8.4 upbm affinity estimate (log intensity, higher = more binding, comparable within an allelic series) |
| CCTCGAGG | 8.59 upbm affinity estimate (log intensity, higher = more binding, comparable within an allelic series) |
| CATTTACA | 8.8 upbm affinity estimate (log intensity, higher = more binding, comparable within an allelic series) |
| ACTGAAGG | 8.52 upbm affinity estimate (log intensity, higher = more binding, comparable within an allelic series) |
| CCCCCGAC | 8.36 upbm affinity estimate (log intensity, higher = more binding, comparable within an allelic series) |
| AGGCTGGA | 8.45 upbm affinity estimate (log intensity, higher = more binding, comparable within an allelic series) |
| CATTTTAA | 8.79 upbm affinity estimate (log intensity, higher = more binding, comparable within an allelic series) |
| CCATTTAA | 8.76 upbm affinity estimate (log intensity, higher = more binding, comparable within an allelic series) |
| CGGAAGGC | 8.35 upbm affinity estimate (log intensity, higher = more binding, comparable within an allelic series) |
| TAGTTTAA | 8.8 upbm affinity estimate (log intensity, higher = more binding, comparable within an allelic series) |
| CAGTAATC | 8.66 upbm affinity estimate (log intensity, higher = more binding, comparable within an allelic series) |
| ATATTGTA | 8.9 upbm affinity estimate (log intensity, higher = more binding, comparable within an allelic series) |
| GACAGCGA | 8.41 upbm affinity estimate (log intensity, higher = more binding, comparable within an allelic series) |
| CAGCGTGG | 8.4 upbm affinity estimate (log intensity, higher = more binding, comparable within an allelic series) |

| Sequence | binding signal |
| --- | --- |
| AGAGCCTG | 8.43 upbm affinity estimate (log intensity, higher = more binding, comparable within an allelic series) |
| AAGCGGCG | 8.33 upbm affinity estimate (log intensity, higher = more binding, comparable within an allelic series) |
| GAGCCAGC | 8.41 upbm affinity estimate (log intensity, higher = more binding, comparable within an allelic series) |
| AGGCAAGG | 8.48 upbm affinity estimate (log intensity, higher = more binding, comparable within an allelic series) |
| CCTTCGAC | 8.45 upbm affinity estimate (log intensity, higher = more binding, comparable within an allelic series) |
| CGGTCCGC | 8.41 upbm affinity estimate (log intensity, higher = more binding, comparable within an allelic series) |
| GCGGCTAC | 8.37 upbm affinity estimate (log intensity, higher = more binding, comparable within an allelic series) |
| CGCTGTGC | 8.35 upbm affinity estimate (log intensity, higher = more binding, comparable within an allelic series) |
| GCAAGCGA | 8.45 upbm affinity estimate (log intensity, higher = more binding, comparable within an allelic series) |
| CAGAGGAG | 8.46 upbm affinity estimate (log intensity, higher = more binding, comparable within an allelic series) |
| AAATTGCC | 8.7 upbm affinity estimate (log intensity, higher = more binding, comparable within an allelic series) |
| AGAAGAAA | 8.55 upbm affinity estimate (log intensity, higher = more binding, comparable within an allelic series) |
| AGAATTAC | 8.8 upbm affinity estimate (log intensity, higher = more binding, comparable within an allelic series) |
| CCAGGTCG | 8.45 upbm affinity estimate (log intensity, higher = more binding, comparable within an allelic series) |
| GCAGGTCC | 8.46 upbm affinity estimate (log intensity, higher = more binding, comparable within an allelic series) |
| TGAGAGCA | 8.54 upbm affinity estimate (log intensity, higher = more binding, comparable within an allelic series) |
| AATTGTAA | 8.68 upbm affinity estimate (log intensity, higher = more binding, comparable within an allelic series) |
| GGAACTCA | 8.56 upbm affinity estimate (log intensity, higher = more binding, comparable within an allelic series) |
| ACAGCGAG | 8.41 upbm affinity estimate (log intensity, higher = more binding, comparable within an allelic series) |
| ATAAGTAT | 8.76 upbm affinity estimate (log intensity, higher = more binding, comparable within an allelic series) |
